Screening results deposited in PubChem by National Center for Advancing Translational Sciences (NCATS).
Rows were chosen to be rich in hits. Some 2.6% of all compounds tested hit in one or more screens of this group.
ATXN2 expr inh: reduces ATXN2 reporter expression in HEK-293 cells; HEK-293 ATXN2-luciferase reporter, luminescence, 24 h; Potency, µM (highest dose often 57 µM), for inactives: at the top dose activity change, negative = inhibition, usual class: inhibitors; 360,000 tested, 0.72% active; further: potency means the concentration at half of the fitted maximal effect; on the % scale 0 is the no-effect control and ±100 the full control effect; nearly all actives have a fitted effect of over 55% in size
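qHTS (up to 57 uM final) was run with 24 h compound exposure of reporter cells at 37 °C. Each well was multiplexed: SteadyGlo luminescence measured ATXN2-luciferase expression after a fluorogenic Gly-Phe-AFC viability readout (25 uM final).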
TGFb SMAD3 inh: inhibitors of TGF-b signaling; AID 588855; 410,000 tested, 1.2% active; Potency, µM (doses to about 46.1 µM), for inactives: at the highest dose activity, negative = inhibition, actives largely listed as inhibitors; HepG2 CAGA-GFP TGF-b/SMAD3 reporter, GFP fluorescence, 18 h; TGF-beta stimulated, 500 pg/mL final; further: potency means the concentration at half of the fitted maximal effect; on the % scale 0 is the no-effect control and ±100 the full control effect; nearly all actives have a fitted effect of over 65% in size
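Read-out: total well GFP (ex488/em500-530) summed from mean per-cell fluorescence. Cells: HEPG2 CAGA-GFP, 1% FBS DMEM, 18 h at 37 degrees C with 500 pg/mL final TGF-beta. Unstimulated wells served as the full-inhibition control; stimulated DMSO wells = 0%.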
uPA generation: blocks generation of uPA at the cell surface; cell surface uPA generation assay, qHTS; AID 540303; 330,000 tested, 0.31% active; Potency, µM (series often up to 38.3 µM), for the others: at the highest dose activity change, negative = inhibition, most hits filed as inhibitors; active means well fitted inhibition curve with a large enough effect; inconclusive means small, poorly fitted or top-dose-only effect; inactive means no such curve, though single readings can be large or run the other way; tested in mouse RAW 264.7 cells; further: potency means the concentration at half of the fitted maximal effect; on the % scale 0 is the no-effect control and ±100 the full control effect; nearly all actives have a fitted effect of over 55% in size
Giardia kill: Giardia lamblia killing; 340,000 tested, 0.15% active; Giardia lamblia trophozoite viability; AID 540267; activity change, % at 7.66 µM, hits read low; in the data active means activity change below about -80%; inconclusive means between about -30% and that limit;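 further: parasites exposed to compound for two days anaerobically before the ATP read; on the % scale 0 is the no-effect control and ±100 the full control effect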
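Giardia lamblia trophozoites (100 cells/well) were incubated with compounds for 48 h at 37 deg C under anaerobic conditions. Viability was read as ATP content by one-step luminescence after 15-30 min at room temperature.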
ATXN viability: viability counter-screen for ATXN expression inhibitors; S2 cells (HEK-293 line with an ATXN2-luciferase reporter) viability, CellTiter-Fluor protease fluorescence, 24 h; Potency, µM (series often up to 56.7 µM), actives largely listed as cytotoxic; 400,000 tested, 0.49% active; further: potency means the concentration at half of the fitted maximal effect; nearly all actives have a fitted effect of over 40% in size
HepG2 viability: kills HepG2 cells in TGF-b inhibitor counter-screen; 410,000 tested, 0.76% active; Potency, µM (doses to about 46.1 µM), for inactives: top-dose activity change, negative = cytotoxicity, usual class: cytotoxic; AID 588856; HepG2 CAGA-GFP viability, ATP luminescence, 18 h; further: potency means the concentration at half of the fitted maximal effect
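CellTiter-Glo luminescence gave cytotoxicity after 18 hours at 37 degrees C. The cells were HepG2 CAGA-GFP in 1% FBS DMEM, stimulated with 500 pg/mL TGF-beta after compound addition. %Activity was normalised to no-cell wells (complete cell-killing) and DMSO (no toxicity), and curves were fitted and classified.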
The depositor's hits bear a star; ! = a repeat was not active. Unless noted, the call rests on the fitted dose curve; in most records, active means well fitted curve in the direction sought with a large enough effect; inconclusive means small, poorly fitted or top-dose-only effect, or another doubt; inactive means no such curve, though single readings can be large; an effect the other way counts as inactive or inconclusive.

Screening O=C(CC(Cl)(Cl)Cl)N1CCN(/[N+]([O-])=N/Oc2ccc([N+](=O)[O-])cc2[N+](=O)[O-])CC1 returned TGFb SMAD3 inh inconclusive and HepG2 viability -111.8%.
`COc1cc(C=CC(=O)c2cc(OC)c(OC)c(OC)c2)cc(OC)c1OC` gave ATXN2 expr inh inconclusive, TGFb SMAD3 inh 11.2µM*, uPA generation -10.7%, Giardia kill 16.1, ATXN viability inconclusive and HepG2 viability -77.3%.
Screening Cc1c(Br)cnc2ccccc12 returned TGFb SMAD3 inh 0.4% and HepG2 viability -7.9%.
CCSc1nc(N)nc2c1ncn2C1OC(CO)C(O)C1O (stereo not drawn) was read as ATXN2 expr inh -0.3%, TGFb SMAD3 inh 4.6%, uPA generation 10.7%, Giardia kill -1.9, ATXN viability inactive and HepG2 viability -22.8%.
Screening C[C@@H](Cc1cc2c(c(C(N)=O)c1)N(CCCO)CC2)NCCOc1ccccc1OCC(F)(F)F returned ATXN2 expr inh -13.3%.
O=C1c2[nH]nc(-c3ccccc3O)c2C(c2ccc(Cl)cc2)N1Cc1ccco1 (stereo not drawn) was read as TGFb SMAD3 inh inconclusive and HepG2 viability 15.8µM*.
Screening CCOc1ccc(CN2CCN(C(=O)c3ccccc3)CC2)cc1 returned ATXN2 expr inh -25.1%, TGFb SMAD3 inh 0.0%, uPA generation -3.3%, Giardia kill -7.8, ATXN viability inactive and HepG2 viability 10.7%.
Screening CCOc1ccc(Nc2c(S(=O)(=O)c3ccccc3)cnc3ccc(F)cc23)cc1 returned ATXN2 expr inh inconclusive, TGFb SMAD3 inh inconclusive, ATXN viability inactive and HepG2 viability -23.3%.
Screening CCn1cc(CN2CCOc3ccc(C(O)C4CCCCC4)cc3C2)c(C)n1 (stereo not drawn) returned ATXN viability inactive.
`Brc1cccc[n+]1Cc1ccccc1C[n+]1ccccc1Br` gave TGFb SMAD3 inh 35.2% and HepG2 viability -19.3%.
Cc1c(CCOc2ccc(C(=O)O)cc2)c2cc(Cl)ccc2n1C(c1ccccc1)c1ccccc1 was read as ATXN2 expr inh -19.9%.
Fc1ccc(Nc2nc(Nc3ccc(F)cc3)nc(N3CCOCC3)n2)cc1 was read as ATXN2 expr inh -27.8%, TGFb SMAD3 inh 49.6%, ATXN viability inactive and HepG2 viability -29.9%.
CO[C@H]1C=CC=C(C)C(=O)NC2=CC(=O)C(NCCN(C)C)=C(C[C@@H](C)C[C@H](OC)[C@@H](O)[C@@H](C)C=C(C)[C@@H]1OC(N)=O)C2=O was read as ATXN2 expr inh 0.0769µM*.
Cc1ccccc1N=C1Nc2ccccc2N[C@]12C[C@H]1CCCC(=O)N3CC[C@@H](C2)[C@@H]13 was read as TGFb SMAD3 inh 8.1% and HepG2 viability 34.8%.
Screening Cc1[nH]c(C(=O)N/N=C/c2ccc(C(=O)O)cc2)c(C)c1C(=O)N/N=C/c1ccc(C(=O)O)cc1 returned ATXN2 expr inh -10.6%, TGFb SMAD3 inh 5.3%, uPA generation -0.1%, Giardia kill 13.5, ATXN viability inactive and HepG2 viability 2.5%.
Screening O=C(Nc1ccc(F)c(Cl)c1)Nc1csc2ccccc12 returned ATXN2 expr inh -35.5%, TGFb SMAD3 inh inconclusive, uPA generation -2.1%, Giardia kill -17.1, ATXN viability inactive and HepG2 viability 12.6µM*.
`C[C@@H]1[C@H](C)CC[C@]2(C(=O)O)CC[C@]3(C)C(=CC[C@@H]4[C@@]5(C)C[C@@H](O)[C@H](O)[C@@](C)(CO)[C@H]5CC[C@]43C)[C@@H]12` gave ATXN2 expr inh 1.6%.
Screening C=C(C)COc1ccc(-c2nc(N)ncc2-c2ccc(Br)cc2)c(O)c1 returned ATXN2 expr inh -8.4%, TGFb SMAD3 inh 15.8µM*, uPA generation 0.9%, Giardia kill 19.5, ATXN viability inactive and HepG2 viability -105.3%.
`O=[N+]([O-])c1ccc(/C=N/Nc2nc(-c3ccccc3)c3cc(Br)ccc3n2)o1` gave ATXN2 expr inh -19.7%, TGFb SMAD3 inh 22.8%, uPA generation 1.6%, Giardia kill -91.4*, ATXN viability inactive and HepG2 viability 1.1%.
N#C/C(=C\c1coc2ccccc2c1=O)C(N)=S was read as ATXN2 expr inh -4.3%, TGFb SMAD3 inh 2.0%, uPA generation -17.2%, Giardia kill -5.3, ATXN viability inactive and HepG2 viability 2.3%.
Screening Cc1ccc(-n2[nH]c(C)c(C=NC34CN5CN(CN(C5)C3)C4)c2=O)cc1C returned ATXN2 expr inh 0.8%, TGFb SMAD3 inh 8.5%, uPA generation -10.1%, Giardia kill 0.8, ATXN viability inactive and HepG2 viability 10µM*.
Screening Clc1ccc2c(c1)Nc1ccccc1S2 returned ATXN2 expr inh -5.4% and ATXN viability inactive.
For N#C/C(=C\c1coc2ccc(O)cc2c1=O)C(=O)Nc1nc2ccccc2s1 the results were TGFb SMAD3 inh inconclusive, uPA generation inconclusive, Giardia kill -2.0, ATXN viability inconclusive and HepG2 viability 11.2µM*.
For CCCCn1c(=N)n(CC(O)COc2ccc(C)cc2)c2ccccc21 (stereo not drawn) the results were TGFb SMAD3 inh inconclusive, uPA generation -6.9%, Giardia kill -2.9 and HepG2 viability 12.6µM*.
`O=C1C=C(NCCc2cc(Br)c(O)c(Br)c2)C(=O)c2ncccc21` gave ATXN2 expr inh 9.47µM*, TGFb SMAD3 inh inconclusive, uPA generation -12.1%, Giardia kill -7.8, ATXN viability inconclusive and HepG2 viability 7.08µM*.
COc1ccc2c(-c3ccc(OCCN4CCOCC4)cc3)c(-c3ccccc3OC)sc2c1 was read as ATXN2 expr inh -14.5%, TGFb SMAD3 inh 5.8%, uPA generation -21.6%, Giardia kill inconclusive, ATXN viability inactive and HepG2 viability -22.7%.
COc1ccc(C2CC(c3ccccc3)Oc3cc(C)c(Cl)c(C)c32)cc1 (stereo not drawn) was read as TGFb SMAD3 inh -18.7%, Giardia kill -3.0 and HepG2 viability -23.6%.
`CN(C)c1ccc(N=Nc2nccs2)cc1` gave TGFb SMAD3 inh -4.4%, ATXN viability 10µM* and HepG2 viability -19.3%.
`COc1cc(CNc2ccc3[nH]c(=O)[nH]c3c2)ccc1OCc1ccc(Cl)cc1` gave ATXN2 expr inh 4.5%, TGFb SMAD3 inh 11.2µM*, uPA generation inconclusive, Giardia kill 5.0, ATXN viability inconclusive and HepG2 viability -54.4%.
`CCC(Sc1nc(=O)cc(N)n1-c1cccc(C)c1)C(=O)Nc1cc(C)on1` (stereo not drawn) gave ATXN2 expr inh -7.0%, TGFb SMAD3 inh 3.55µM*, uPA generation -10.3%, Giardia kill -0.7, ATXN viability inactive and HepG2 viability -6.9%.
Cc1cc2c(cc1C)N[C@]1(C[C@H]3CCC(=O)N4CC[C@@H](C1)[C@@H]34)C(=Nc1ccccc1C)N2 was read as TGFb SMAD3 inh inconclusive and HepG2 viability -25.4%.
